Source: paper PMC7819943, “Rice protein-binding microarrays: a tool to detect cis-acting elements near promoter regions in rice”
Whole data set: some 39,000 sequences, median “fluorescence intensity (a.u.)” near 4,300, cut for the highest 2% near 39,000. The sample as a whole holds a higher share of the highest values than the screen did.

The sequences below were run against T1, OsSMF1 (Oryza sativa, UniProt Q6ZLB0 1-436) (assay: protein-binding microarray (RPBM); PBS, 2% BSA, 51.3 ng/ul salmon testes DNA, 50 uM zinc acetate, 200 nM TF, 25 C, 1 h; high values mean tight binding). Conditions: protein: recombinant; tags: N-terminal polyhistidine and DsRed monomer fusion (pET32a); chain copies: 2; label: CyDye5-dUTP incorporated in the synthesized complementary strand; 3' TTTTT single-stranded linker to array surface; dsDNA, one strand shown.
T1 sequence: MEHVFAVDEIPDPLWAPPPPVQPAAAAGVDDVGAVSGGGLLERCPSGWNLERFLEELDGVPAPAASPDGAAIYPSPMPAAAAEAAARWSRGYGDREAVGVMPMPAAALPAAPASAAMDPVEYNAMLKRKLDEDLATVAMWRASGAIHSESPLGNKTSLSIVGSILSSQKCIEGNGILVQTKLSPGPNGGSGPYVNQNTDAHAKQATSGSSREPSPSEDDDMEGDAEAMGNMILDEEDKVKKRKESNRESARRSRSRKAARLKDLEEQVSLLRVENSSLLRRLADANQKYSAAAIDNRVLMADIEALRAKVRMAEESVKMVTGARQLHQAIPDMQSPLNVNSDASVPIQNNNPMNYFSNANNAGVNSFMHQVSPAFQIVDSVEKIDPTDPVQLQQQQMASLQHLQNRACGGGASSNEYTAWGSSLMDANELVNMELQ
Summary of the method: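 Transcription factors were made in E. coli BL21-CodonPlus as N-terminal fusions to a polyhistidine tag and DsRed, then purified on Ni–NTA. After primer extension with Cy5-dUTP and blocking with 2% BSA, a custom Agilent array was exposed for 1 h at 25 °C to 200 nM protein in PBS, 2% BSA, salmon testes DNA and 50 µM zinc acetate. Washed arrays were scanned on an Axon 4000B, and the binding signal is per-feature fluorescence intensity in arbitrary units.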
“ATACATAGCCATATATAAAATTAATGTGATAACATATTCTCGGAGTCACCTAGTGCAG” was tested, and the binding signal was 3660 fluorescence intensity (a.u.).
With “TATTTCTTCACCTTTAGTCATGTCACCTCTCACTTCACACCGGAGTCACCTAGTGCAG” the binding signal was 5120 fluorescence intensity (a.u.).
With “TTCTATTCTCCCAAAATTCCTATAGAACGAGATATTCCATCGGAGTCACCTAGTGCAG” the binding signal was 22200 fluorescence intensity (a.u.).
In the case of “ATTCCATATTTCCATTCCACACGTCTTGAGAGCTAATCTTCGGAGTCACCTAGTGCAG”, the binding signal is reported as 3400 fluorescence intensity (a.u.).
“TCTCCCCAGATTTCCCCTTCCATTCCGCCTCCCGATCGCTCGGAGTCACCTAGTGCAG” was tested, and the binding signal was 43300 fluorescence intensity (a.u.).
For “ATATTGTCACGTGTCACATGTTAGTTTGTTCAGGAACGGACGGAGTCACCTAGTGCAG”, the binding signal was 5880 fluorescence intensity (a.u.).
With “GGCCAGTTCTCTTCCACGTGGAGGCGGCCTCTCACAGCCGCGGAGTCACCTAGTGCAG” the binding signal was 10300 fluorescence intensity (a.u.).
For “CATAGATTAATATGAAATATATAACTCCACAAATATGCAACGGAGTCACCTAGTGCAG”, the binding signal was 3500 fluorescence intensity (a.u.).
For “TAAACATATATGCATGGATGATGTCATGGAAACATGGATTCGGAGTCACCTAGTGCAG”, the binding signal was 4690 fluorescence intensity (a.u.).
In the case of “TTACGATCACCGAAAAGTGGTAGCGTACGTGTTGAGTGTGCGGAGTCACCTAGTGCAG”, the binding signal is reported as 4140 fluorescence intensity (a.u.).
“ATCGTGATGCAAATGTCGAACTTGGAAGATATCCATGGATCGGAGTCACCTAGTGCAG” was tested, and the binding signal was 39000 fluorescence intensity (a.u.).
For “CGCACACATGAGCTCATGATGTGAACGTGATGATGGTGCGCGGAGTCACCTAGTGCAG”, the binding signal was 48500 fluorescence intensity (a.u.).
With “CCCTCGCCGCCACGGCGAACCCCTCGCCGCCGCCACCGCCCGGAGTCACCTAGTGCAG” the binding signal was 3570 fluorescence intensity (a.u.).
“GTGCGTTGTGTGGTTGGTTGGTCAGTGTCTGGGTGGTCACCGGAGTCACCTAGTGCAG” was tested, and the binding signal was 26000 fluorescence intensity (a.u.).
With “CAGGGAGCATTGAGATTCACTTTGTCACGATGGTAATATACGGAGTCACCTAGTGCAG” the binding signal was 22600 fluorescence intensity (a.u.).
With “ACAGCGTAGGCTTTTCTTTCACGTCACCACGCGTACGCGACGGAGTCACCTAGTGCAG” the binding signal was 6560 fluorescence intensity (a.u.).
For “TCTTTTGGTGGTTTCAGAAGCGGTTTTATCCTACGTGACACGGAGTCACCTAGTGCAG”, the binding signal was 4530 fluorescence intensity (a.u.).
In the case of “TTCTTTTCCCATGGCCTCTGACTATGACATTATTTAAACACGGAGTCACCTAGTGCAG”, the binding signal is reported as 3440 fluorescence intensity (a.u.).
With “TGCGCCGTCTGCGTCAGCGTGCCTCGTCGCAGTCGCAGGCCGGAGTCACCTAGTGCAG” the binding signal was 6400 fluorescence intensity (a.u.).
For “CCCGTCGTTGTCCACCCCGTCCCATTCCACGACCGTCGTCCGGAGTCACCTAGTGCAG”, the binding signal was 3390 fluorescence intensity (a.u.).
For “TCACGCGTAGCTTCGCCGCTACGTGGCCTCGCGCACGTTACGGAGTCACCTAGTGCAG”, the binding signal was 5500 fluorescence intensity (a.u.).
In the case of “GGTTGCCATATTTGCTTGTTATGCCGATGTGGACAAGCTTCGGAGTCACCTAGTGCAG”, the binding signal is reported as 5600 fluorescence intensity (a.u.).
“TATTACCACGTAGGCGCCACGTGGCGCCACGTCAGCAAAACGGAGTCACCTAGTGCAG” was tested, and the binding signal was 42100 fluorescence intensity (a.u.).
In the case of “TAGGTCTTCGTCCCACGTGGCATTGACGTGGCGCTTACGCCGGAGTCACCTAGTGCAG”, the binding signal is reported as 30000 fluorescence intensity (a.u.).
With “TATAATGTTTGGGTGCGTTTAATTCTATTTGAATTACACTCGGAGTCACCTAGTGCAG” the binding signal was 48000 fluorescence intensity (a.u.).
With “TGATTATTTGTGAAATAAAATGAGATAAAATGTGATTTTACGGAGTCACCTAGTGCAG” the binding signal was 28600 fluorescence intensity (a.u.).
In the case of “TGCTGATGTTGCTGCTAAAATTGCACCATTGTTGTGTAACCGGAGTCACCTAGTGCAG”, the binding signal is reported as 40700 fluorescence intensity (a.u.).
For “CACATTGAGTCAGCTGCCACGTCGGATAAAACCGGAGTCACGGAGTCACCTAGTGCAG”, the binding signal was 15000 fluorescence intensity (a.u.).
With “TGGATATTTTCTACCCCTGGACCCAGCTGTCAGATCCAACCGGAGTCACCTAGTGCAG” the binding signal was 3250 fluorescence intensity (a.u.).
“CTCCTCTCCTCCCTCCTCGACTTCTCCGCTTTCTCCGCCTCGGAGTCACCTAGTGCAG” was tested, and the binding signal was 3230 fluorescence intensity (a.u.).
In the case of “TGTGGTGGCTGAGTCATCGTGGGATCCACGTGGGCCCCACCGGAGTCACCTAGTGCAG”, the binding signal is reported as 24700 fluorescence intensity (a.u.).
“TACTTTATATAGATGTTCAAACATTCGATATGACATGCTGCGGAGTCACCTAGTGCAG” was tested, and the binding signal was 45300 fluorescence intensity (a.u.).
With “AAACAGAGGGGAAGAGAGAGGATCGTCGTCGACGATGATGCGGAGTCACCTAGTGCAG” the binding signal was 3200 fluorescence intensity (a.u.).
In the case of “CTATATTAATTAATGAATTAGCAATTGGATGTACCAATTTCGGAGTCACCTAGTGCAG”, the binding signal is reported as 41000 fluorescence intensity (a.u.).
“GCTAGCTAAGAGCGAGCTTCATTAACATACGAGACAGAGACGGAGTCACCTAGTGCAG” was tested, and the binding signal was 4530 fluorescence intensity (a.u.).
For “TTTTGACCCGGTTTTAGCCTACGTGACGGCTAAGTCAGCGCGGAGTCACCTAGTGCAG”, the binding signal was 4480 fluorescence intensity (a.u.).
In the case of “GAAACGATGGTTTGAGTACTGACTTGGCAATGCTGGTCATCGGAGTCACCTAGTGCAG”, the binding signal is reported as 6280 fluorescence intensity (a.u.).
“CGCCCGAGAGCGAACGGCCGTCTGCCACGTCACTTTCGCCCGGAGTCACCTAGTGCAG” was tested, and the binding signal was 29100 fluorescence intensity (a.u.).
For “CTGGTCGGCGCGGGCACGCGCTTGCGGAGGCTGGGGAGTCCGGAGTCACCTAGTGCAG”, the binding signal was 39700 fluorescence intensity (a.u.).
“TAACCATGTAATTCCTCTGAAAATCCACAGATGAACTAGCCGGAGTCACCTAGTGCAG” was tested, and the binding signal was 3360 fluorescence intensity (a.u.).
“ATATAGCATGTCAAGATATTTGGGTGATATGTACTATGTACGGAGTCACCTAGTGCAG” was tested, and the binding signal was 4580 fluorescence intensity (a.u.).
“GATGCAAAGAGAGCTACTAGCTGAGTTGGATGGAATTAACCGGAGTCACCTAGTGCAG” was tested, and the binding signal was 5550 fluorescence intensity (a.u.).
